Gal4-VP16 FLuc: VP16 counterscreen qHTS for inhibitors of ROR gamma transcriptional activity; Drosophila S2 Gal4-VP16 UAS-luciferase, luminescence, 20 h; Potency, µM (series often up to 53.6 µM), usual class: inhibitors; 310,000 compounds, 3.5% hits;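 also: Gal4-VP16 expression switched on by copper sulfate through the metallothionein promoter; nearly all actives have a fitted effect of over 50% in size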
Sfp inh: qHTS Assay for Inhibitors of Bacillus subtilis Sfp phosphopantetheinyl transferase (PPTase); Potency, µM, hits mostly inhibitors; AID 1490, 2009; 4'-phosphopantetheinyl transferase ffp (Bacillus subtilis), Q9F4F7; Biochemical Sfp PPTase activity, qHTS; 310,000 compounds, 3.5% hits;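 also: the enzyme is Sfp with the accession as filed and its product quenches rhodamine fluorescence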
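Reaction rates are the 30-min fluorescence difference (ex 525, em 598 nm) in wells containing 15 nM Sfp, 5 uM rhodamine-CoA and 12.5 uM BHQ-2-YbbR at pH 7.6 with 10 mM MgCl2.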
Epigenetic derep: Quantitative High-Throughput Screen for Regulators of Epigenetic Control. murine LDR cells, GFP reporter derepression, 30 h. Potency, µM (top dose mostly 53.9 µM), actives largely listed as activators. 280,000 compounds, 0.2% hits; also: nearly all actives have a fitted effect of over 60% in size
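In this reporter-derepression format, murine cells bearing a silenced integrated CMV-GFP locus incubate with test compound (30 h, 37 C), then are washed and imaged; fluorescent objects of 20–120 um count as induced cells.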
ClpP mod: qHTS Assay for Activators of ClpP. purified B. subtilis ClpP, FRET peptide cleavage, 20 min. AID 651965, 2013. 340,000 compounds, 1.9% hits. ATP-dependent Clp protease proteolytic subunit (Bacillus subtilis (strain 168)), P80244. Potency, µM (top dose mostly 57.5 µM); active = well fitted falling curve with a large enough effect; inconclusive = small, poorly fitted or top-dose-only effect; inactive = no such curve, though single readings can be large or run the other way; also: the source files actives as falling curves though it sought activators and does not explain the sign; nearly all actives have a fitted effect of over 65% in size
Target sequence (P80244 whole entry, looked up): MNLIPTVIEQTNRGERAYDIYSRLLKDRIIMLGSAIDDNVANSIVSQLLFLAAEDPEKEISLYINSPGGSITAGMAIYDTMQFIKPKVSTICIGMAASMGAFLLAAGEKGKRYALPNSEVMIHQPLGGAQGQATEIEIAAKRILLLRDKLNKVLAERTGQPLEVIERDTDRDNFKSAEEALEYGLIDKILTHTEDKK
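ClpP 10 microg/mL final, pH 8 Tris/KCl buffer with BSA, glycerol, Tween-20; compound pinned in; FRET-FV substrate; RT 20 min; Ex320/Em430; ΔFRET vs ADEP 5.8 microM, DMSO, no enzyme.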
PINK1 expr mod: A Quantitative High throughput Screen to Identify Chemical Modulators of PINK1 Expression; PINK1 immunofluorescence, high-content cytometry, 24 h; Potency, µM (doses to about 76.6 µM), most hits filed as activators; 410,000 compounds, 0.2% hits; active = well fitted activation curve with a large enough effect; inconclusive = small, poorly fitted or top-dose-only effect; cell line not stated here; also: nearly all actives have a fitted effect of over 65% in size
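PINK1 protein level read as immunofluorescence by microplate cytometer in a fixed, stained stable cell line after 24 h exposure to five compound concentrations, with CCCP as control.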
RORgamma inh: qHTS for inhibitors of ROR gamma transcriptional activity. Nuclear receptor ROR-gamma (Mus musculus), P51450. Drosophila S2 Gal4-RORgamma UAS-luciferase reporter, 20 h. Potency, µM (series often up to 53.6 µM), hits mostly inhibitors. 310,000 compounds, 5.4% hits. AID 2551, 2010; also: nearly all actives have a fitted effect of over 60% in size
Target sequence (P51450 whole entry, looked up, the tested form may be a part): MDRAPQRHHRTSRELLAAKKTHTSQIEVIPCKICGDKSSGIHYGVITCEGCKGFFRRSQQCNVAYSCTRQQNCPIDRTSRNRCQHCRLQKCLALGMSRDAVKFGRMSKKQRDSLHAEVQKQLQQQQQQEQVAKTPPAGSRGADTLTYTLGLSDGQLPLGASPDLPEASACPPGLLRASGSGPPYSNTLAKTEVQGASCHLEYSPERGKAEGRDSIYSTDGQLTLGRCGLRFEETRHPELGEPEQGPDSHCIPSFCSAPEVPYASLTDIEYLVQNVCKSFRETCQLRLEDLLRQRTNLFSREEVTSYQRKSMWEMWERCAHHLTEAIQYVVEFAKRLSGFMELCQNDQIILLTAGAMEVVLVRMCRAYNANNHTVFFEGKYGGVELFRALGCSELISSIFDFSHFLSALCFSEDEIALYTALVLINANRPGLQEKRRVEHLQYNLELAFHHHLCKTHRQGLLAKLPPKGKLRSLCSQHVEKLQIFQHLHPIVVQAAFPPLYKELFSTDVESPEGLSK
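Stably transfected Drosophila Schneider cells are the test system, with ROR gamma fused to Gal4 and luciferase under UAS control; luminescence is read after 20 hr of 700 uM copper sulfate induction at ambient temperature.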
Numbers stand for hits; 0 = inactive; ? = inconclusive; - = not tested or not shown; [ ] = remark or other dose. The list is not random: actives were taken first. Their share in the collection is about 8.1%. Unless noted, calls follow the shape of the dose curve; as a rule, active = well fitted curve in the direction sought with a large enough effect; inconclusive = small, poorly fitted or top-dose-only effect, or another doubt; inactive = no such curve, though single readings can be large; an effect the other way counts as inactive or inconclusive.

SMILES	Gal4-VP16 FLuc	Sfp inh	Epigenetic derep	ClpP mod	PINK1 expr mod	RORgamma inh
Cc1ccc2cc(C#N)c(NCc3ccco3)nc2c1	0	?	0	25µM	0	0
COc1ccc(CCC(=O)NCc2ccc3c(c2)CCN3C(=O)c2cccc(C)c2)cc1	-	-	0	0	0	-
O=C(CCc1nc2cccnc2n1-c1ccccc1)Nc1ccc(Cl)c(Cl)c1	-	-	0	0	0	-
CCOC(=O)Cc1c(C)c2c(C)[nH]nc2oc1=O	0	0	0	0	0	0
O=C(N[C@@H](Cc1ccccc1)C(=O)OCc1ccccc1)c1nc[nH]c1C(=O)N1CCNCC1	-	-	-	0	0	-
O=C(/C=C\Nc1cccc(F)c1)c1cccs1	0	0	0	0	0	0
S=C(NN=Cc1ccc2c(c1)OCO2)NN=Cc1ccc2c(c1)OCO2	-	-	-	-	0	-
ClCC1=Nc2cccc3cccc(c23)N1	0	63µM	0	-	-	0
COc1ccc(NC(=S)NC(=O)Cc2ccccc2)c(OC)c1	11µM	0	-	-	0	14µM
COc1cccc(CNC(=S)Nc2cc(C)cc(C)c2)c1	0[10 µM]	0	0	-	0	4.47µM
CC(C)c1ccc(N2C(=O)CC(NNC(=O)c3ccccc3Cl)C2=O)cc1 (stereo not drawn)	3.2µM	0	0	-	0	?
CCSc1nnc(NC(=O)CSc2c(Cl)cccc2Cl)s1	0	0	0	0	0	11.2µM
CCOc1cccc(-c2c(C(=O)N/N=C/c3sccc3C)nnn2-c2nonc2N)c1	4.5µM	0	-	0	0	5.6µM
C=CCn1c(NC(=O)c2ccccc2Cl)c(C#N)c2nc3ccccc3nc21	?	79µM	0	?	0	?
Cn1c(N2CCN(C(c3ccccc3)c3ccccc3)CC2)nc2ccccc21	13µM	0	-	0	0	11µM
CCNC(=S)Nc1ccc(C)c(Cl)c1	?	0	0	-	0	7.08µM
CCn1c(CSc2nnc3ccccn23)nc2cc(C(=O)O)ccc21	0	0	0	0	0	?
O=C(c1ccc(Cl)cc1Cl)c1ncc(C(F)(F)F)cc1Cl	0	0	0	0	0	0
CCOc1ccc(/C=C/c2cc[n+](C)c3ccccc23)cc1OCC	-	-	-	0	0	-
Cc1ccc2ccc(C(Nc3ccccc3)c3ccc(C(C)C)cc3)c(O)c2n1 (stereo not drawn)	-	-	-	0	-	-
CC(C)c1nn2c(=O)cc(COC(=O)c3ccccc3NC(=O)COc3ccccc3)nc2s1	-	-	0	0	0	-
CC(C)NC(=S)N=Nc1c(O)[nH]c2ccc([N+](=O)[O-])cc12	0	0	0	-	0	0
Cc1cccc(NC(=O)C(=O)NCc2ccccn2)c1	0	0	0	0	0	0
Cc1nnc(SCC2=C(C(=O)O)N3C(=O)C(NC(=O)c4cccc(F)c4F)C3SC2)s1 (stereo not drawn)	0	56µM	0	0	0	0
CCn1c(NC(=O)c2ccc(COc3ccc(C)cc3[N+](=O)[O-])o2)nc2ccccc21	5µM	0	0	0	?	2.2µM
SMILES	Gal4-VP16 FLuc	Sfp inh	Epigenetic derep	ClpP mod	PINK1 expr mod	RORgamma inh
CN(NS(=O)(=O)c1ccc(Br)cc1)c1nc(C(F)(F)F)nc2ccccc12	?	0	0	-	16µM	?
CCOc1cc(/C=N/Nc2nnc(C)n2N)ccc1OC(C)=O	?	?	-	0	0	11µM
COc1ccccc1-c1cc(C(=O)Nc2cc(C)n(Cc3ccc(Cl)cc3)n2)no1	0	40µM	0	0	0	0
Oc1ccc(N=Nc2ccc3c(c2)OCCO3)c2cccnc12	0	0	0	-	0	0
COc1ccc(Cl)cc1NC(=O)CSC1=Nc2ccccc2C2=NC(CC(=O)NC3CCCCC3)C(=O)N12 (stereo not drawn)	-	-	0	0	0	-
C#CCCCO/N=C1/C[C@@H](O)[C@@H](O)[C@@H]2[C@@H]3C(=O)N([C@@H](C)c4ccccc4)C(=O)[C@H]3CC[C@@H]12	0[10 µM]	0	0[10.1 µM]	-	-	0[10 µM]
CCOc1ccc(-c2nnc3ccc(SCc4ccc(C(=O)OC)o4)nn23)cc1	?	11µM	?	0	0	0
O=C(O)c1ccc(S(=O)(=O)N2CCC3(CC2)CC(=O)c2ccccc2O3)cc1	-	-	-	32µM	0	-
Cc1[nH][nH]c(=O)c1C(c1ccc(-c2ccccc2C(=O)O)o1)c1c(C)[nH][nH]c1=O	0	?	0	-	0	0
C=CC1=C(C)/C(=C/c2[nH]c(Cc3[nH]c(/C=C4\NC(=O)C(C)=C4C=C)c(C)c3CCC(=O)O)c(CCC(=O)O)c2C)NC1=O	0	40µM	0	-	0	0
Oc1ccc2oc3c(c2c1/C=N/n1cnnc1)CCCC3	0	0	0	0	0	0
COC(=O)CN1C(c2ccccc2O)Nc2ccc(Br)cc2C1c1ccccc1 (stereo not drawn)	0	0	0	0	0	0
CCC(=O)N1CCc2cc(Br)cc(S(=O)(=O)N3CCCC(C(=O)Nc4ccc(C(C)C)cc4)C3)c21 (stereo not drawn)	-	-	0	0	0	-
CCOc1ccccc1-c1nc(-c2ccc(C)nc2OC)no1	0	0	0	28µM	0	0
CC(C)(C)C(=O)NC(=S)N1CCc2ccccc21	?	0	0	0	0	5µM
O=C(N/N=C/c1c(F)c(F)c(F)c(F)c1F)c1cccc(S(=O)(=O)N2CCOCC2)c1	0	0	0	0	0	0
CCCc1ccc(C(C)NC(=S)NCc2ccc(F)cc2)cc1 (stereo not drawn)	3.2µM	0	-	0	?	0.63µM
CCOC(=O)C(C)/C(C)=N/NC(N)=S (stereo not drawn)	1.3µM	40µM	?	0	0	0.71µM
CCCNC(=O)/C=C/c1ccc(C(C)C)cc1	0	0	0	0	0	0
CC(C)C[C@H](NC(=O)c1nc[nH]c1C(=O)N1CCN(C(=O)OC(C)(C)C)CC1)C(=O)OCc1ccccc1	?	0	0	0	0	8.91µM
N#Cc1nc(-c2ccco2)oc1NCc1ccco1	0	0	0	3.2µM	0	0
CCn1nc(C(=O)Nc2ccc3nc(C)sc3c2)c2ccccc2c1=O	?	0	0	20µM	0	0
CSc1scc2c1-c1nc(SCC(=O)C(C)(C)C)ncc1CC2	0	0	0	0	0	0
S=C(Nc1ccc2c(c1)OCO2)Nc1ccc2c(c1)OCO2	?	0	0	0	0	0
O=C(/C(=C/c1ccc(Cl)cc1)c1nc2ccccc2[nH]1)c1cccs1	?	0	0	0	0	3.2µM
SMILES	Gal4-VP16 FLuc	Sfp inh	Epigenetic derep	ClpP mod	PINK1 expr mod	RORgamma inh
CCCCCOc1ccc(/C=C/C(=O)Nc2sc(C)c(C)c2C(=O)OCC)cc1OC	-	-	0	0	0	-
O=C(NC(=S)NCCC1=CCCCC1)c1ccco1	?	0	0	-	0	4.5µM
Cc1ccc(C(NC(=O)N2CCOCC2)=C(Cl)Cl)cc1F	2.2µM	0	0	0	-	22µM
CC(NCc1ccccc1Cl)C(=O)Nc1ccc(S(=O)(=O)N2CCCC2)cc1 (stereo not drawn)	0	56µM	0	0	0	0
O=C(Nc1nc2n(n1)C(c1ccccc1)C=C(c1ccccc1)N2)c1ccc(Cl)c([N+](=O)[O-])c1 (stereo not drawn)	-	-	0	0	0	-
CCN1C(=O)C(CC(=O)Nc2c(C)cccc2C)Nc2cc(S(=O)(=O)N(C)C)ccc21 (stereo not drawn)	0	0	0	28µM	0	0
